# Experimental data: PubChem BioAssay (NCI)
# The panel holds about 83,000 compounds, 20% with a hit somewhere; the sample as a whole holds those more often.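 96-well plates, one dose, 48 hours. Percent growth reported; active if below 10.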 Unmarked numbers belong to inactive results. Active and inactive are the calls of the source.
# Test system: SF-268 CNS
# Test: NCI-60 one-dose screen, 48 h (100 = growth as untreated, 0 = no growth, -100 = all killed)
# Settings: 10 µM unless noted
row,SMILES,growth
1,COc1cc(C=C2c3ccccc3C(=O)c3ccccc32)ccc1OCCCCOc1cc2c(cc1OC)C(=O)N1CCCC1C=N2 (configuration not stated),-59.9% (active)
2,C[CH2][Sn]([Cl])([Cl])[CH2]C.Oc1ccccc1C=NCCN=Cc1ccccc1O,106%
3,COc1ccc(O)c(CNC(=O)CN2CCCC2=O)c1,96.8%
4,CCOC(=O)C(Cc1ccc(N(CCCl)CCCl)cc1)NC(=O)C(CC(C)C)NC(C)=O (configuration not stated),5.5% (active)
5,C[C@]12CC[C@H]3[C@@H](CC[C@]4(O)C[C@@H](O[C@@H]5O[C@H](CO)[C@@H](O[C@@H]6OC[C@@H](O)[C@H](O)[C@H]6O)[C@H](O)[C@H]5O)CC[C@]34C=O)[C@@]1(O)CC[C@@H]2C1=CC(=O)OC1,-44.6% (active)
6,Clc1ccc2nnnn2n1,25%
7,CC1(C)N=C(N)N=C(N)N1c1ccc(CCCCc2ccc(Cl)c(S(=O)(=O)F)c2)c(Cl)c1,18.7%
8,CC(=O)[O][Hg][c]1c(N)c(C)cc(C)c1F,-15.5% (active)
9,O=C(NCCN1CC1)C(=O)NCCN1CC1,77.8%
10,[Au+].[N-]=C=O.c1ccc(CN2[CH-]N(Cc3ccccc3)C(c3ccccc3)=C2c2ccccc2)cc1,84.5%
11,O=C(O)CNC(=O)C(Cl)(Cl)Cl,104%
12,N#C[Se]Cc1cc(-c2ccccc2)n(-c2ccc(S(N)(=O)=O)cc2)n1,-59.8% (active)
13,O=C(O)C(O)C(O)C1[O][Sb]([c]2ccc([N+](=O)[O-])cc2)[O]C1CO (configuration not stated),106%
14,O=Cc1cn(Cc2ccc(Cl)cc2)c2ccccc12,89.6%
15,COc1cc(NC(C)CCCNC2CN3CCC2CC3)c2ncccc2c1 (configuration not stated),89.6%
16,Cc1ccc(C(=O)NCCCOc2ccc(N)cc2Cl)cc1S(=O)(=O)F,102%
17,CC(=O)OCC1O[C@@H]([S-])C(OC(C)=O)[C@H](OC(C)=O)[C@@H]1OC(C)=O.[Au+].c1ccc(CN2[CH-]N(Cc3ccccc3)C(c3ccccc3)=C2c2ccccc2)cc1,33.4%
18,O=C(Nc1ccc(Cl)cc1)Nc1nccs1,48.8%
19,Clc1ccc(COC(Cn2ccnc2)c2ccc(Cl)cc2Cl)cc1 (configuration not stated),52.1%
20,CC1CCCC(C[N+](C)(C)C)C1=O (configuration not stated),112%
21,CC(=O)/C=C/c1ccc2c(c1)OCO2,106%
22,O=C(O)c1ccc([S-])cc1.[Au+].c1ccc(CN2[CH-]N(Cc3ccccc3)C(c3ccccc3)=C2c2ccccc2)cc1,-42.7% (active)
